From PubChem BioAssay (NCATS)
Records with an inconclusive call do not appear. Activity calls are given as the source filed them. Unless noted, the call rests on the fitted dose curve; in most records, active means well fitted curve in the direction sought with a large enough effect; inconclusive means small, poorly fitted or top-dose-only effect, or another doubt; inactive means no such curve, though single readings can be large; an effect the other way counts as inactive or inconclusive.

Legend:
[1] = Cell Viability - Jurkat (AID 426;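 active means dose-dependent loss of cell ATP signal giving a full or clear fitted curve, ranked by lower potency value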; further: potency means the concentration at half of the fitted maximal effect); conditions: qHTS
Outline: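 Jurkat (clone E6-1, human T-cell leukemia) cells, 5000/well in complete medium, were exposed to compound for 40 hr at 37 °C. Viability was read as intracellular ATP by CellTiter-Glo luminescence; AC50 came from Hill fits of concentration-response data.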

[2] = Cell Viability - Hek293 (AID 427;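 active means compounds whose dose-response curve shows a full or clear partial loss of cell viability, called from curve shape rather than a numeric limit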;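 further: potency means the concentration at half of the fitted maximal effect; cells exposed to compound for 40 hours at 37 °C before reading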); conditions: qHTS
Outline: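 Luminescent ATP read-out (CellTiter-Glo, 20 min RT) after 40 hr compound exposure at 37 °C in complete medium. Signal normalized to DMSO (basal) and 100 uM tamoxifen (100% inhibition); concentration-response fitted with the standard Hill equation to give AC50.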

[3] = Cell Viability - HepG2 (AID 433; calls by dose curve;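 further: potency means the concentration at half of the fitted maximal effect; potency for ATP loss meaning cytotoxicity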); conditions: qHTS
Outline: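 Read-out is luciferase-based quantitation of cellular ATP as a measure of viable HepG2 cells after 40 h treatment at 37 °C. Signal decrease is scaled between DMSO-only and 100 uM tamoxifen controls, with AC50 fitted by the Hill equation.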

[4] = Cell Viability - MRC5 (AID 434; calls by dose curve;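 further: potency means the concentration at half of the fitted maximal effect; potency reflects cytotoxicity seen as loss of intracellular ATP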); conditions: MRC5 lung fibroblast viability, qHTS
Outline: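 MRC5 normal human lung fibroblasts, 1500 cells/well, exposed to compound for 40 hr at 37 C. Cellular ATP was read by CellTiter-Glo luminescence; data normalized to DMSO and 100 uM tamoxifen, with AC50 from Hill fits.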

[5] = target: Mitogen-activated protein kinase 10 (Mus musculus) (UniProt Q61831); assay: JNK3 AlphaScreen Assay (AID 530; active means well fitted curve in either direction with a large enough effect, not every such curve was filed as active;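 further: kinase came from lysate of stimulated human HepG2 cells; signal reports phosphorylation of biotinylated GST-cJun 1-79 at Ser73 with 10 µM ATP; on the % scale 0 is the no-effect control and ±100 the full control effect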)
Outline: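 qHTS format: compounds tested as titrations against IL-1beta/TNF-alpha-activated HepG2 lysate JNK3 with biotin-GST-cJun substrate and 10 uM ATP at room temperature. Loss of anti-phospho-cJun AlphaScreen signal indicates inhibition.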

[6] = Cell Viability - N2a (AID 540); conditions: N2a mouse neuroblastoma cell viability; at 92.2 µM (top of the series);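 further: plate controls were DMSO alone for no effect and tamoxifen control for full effect; nearly all actives have a fitted effect of over 45% in size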
Outline: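 Mouse neuroblastoma N2a cells (1500/well) were preincubated 5 hr at 37 °C, then exposed to compounds for 40 hr at 37 °C in complete medium. Viability was read as intracellular ATP by CellTiter-Glo luminescence; AC50 from Hill fits.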

[7] = Cell Viability - NIH 3T3 (AID 541); conditions: NIH 3T3 cell viability, qHTS; activity change, negative = cytotoxicity: at 92.2 µM (top of the series);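 further: plate controls were DMSO alone for no effect and tamoxifen positive control for full effect; nearly all actives have a fitted effect of over 25% in size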
Outline: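 NIH 3T3 mouse embryo fibroblasts (1000 cells/well) were plated in complete medium and treated with compound for 40 hr at 37 °C. Viability was read as intracellular ATP by CellTiter-Glo luminescence; AC50 values came from Hill-equation fits of concentration-response data.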

[8] = Cell Viability - HUV-EC-C (AID 542); further: on the % scale 0 is the no-effect control and ±100 the full control effect; nearly all actives have a fitted effect of over 35% in size
Outline: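 HUV-EC-C normal human vascular endothelial cells, 1000 cells/well, pre-incubated 5 hr at 37 °C, then exposed to compounds for 40 hr at 37 °C in complete medium. Viability measured as intracellular ATP by CellTiter-Glo luminescence; AC50 from Hill fits.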

[9] = Cell Viability - H-4-II-E (AID 543); further: on the % scale 0 is the no-effect control and ±100 the full control effect; nearly all actives have a fitted effect of over 35% in size
Outline: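 Rat hepatoma H-4-II-E cells (1500/well) were plated, incubated 5 hr at 37 °C, then exposed to compounds for 40 hr at 37 °C. Cellular ATP was read by CellTiter-Glo luminescence; AC50 came from Hill-equation fits of concentration-response data.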

[10] = Cell Viability - SH-SY5Y (AID 544); conditions: SH-SY5Y neuroblastoma cell viability; viability change, negative = cytotoxic: at 92.2 µM (top of the series); further: nearly all actives have a fitted effect of over 55% in size
Outline: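 Human neuroblastoma SH-SY5Y cells (1500/well) in complete medium were exposed to compounds for 40 hr at 37 °C; intracellular ATP was then quantified by CellTiter-Glo luminescence after 20 min at room temperature. AC50 came from Hill-equation concentration-response fits.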

[11] = Cell Viability - Renal Proximal Tubule (AID 545); conditions: renal proximal tubule cells viability; at 91.7 µM (top of the series), primary cells of rat origin unless noted; further: nearly all actives have a fitted effect of over 40% in size
Outline: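 Luminescent ATP signal (CellTiter-Glo) served as the viability read-out after 40 hr compound exposure of freshly isolated rat proximal tubule cells at 37 °C. Concentration-dependent ATP loss was fitted with the Hill equation to give AC50.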

[12] = Cell Viability - Mesenchymal (AID 546);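 further: cells exposed to compound for 40 hours before reading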
Outline: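 Human kidney mesenchymal cells from normal renal glomeruli, 1000 cells/well, rested 5 hr at 37 °C, then treated 40 hr at 37 °C in complete medium. Cellular ATP read by CellTiter-Glo luminescence; AC50 from Hill-equation fits.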

[13] = Cellular Toxicity (caspase-3) HepG2 (AID 654);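 further: cells exposed to compound for 16 hours before reading; 0% = DMSO alone and 100% = caspase signal from 100 µM tamoxifen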
Outline: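 HepG2 cells (1500/well) in complete medium were treated with compounds for 16 hr at 37 °C. Caspase-3/7 activity was then read as luminescence from peptide-aminoluciferin cleavage. AC50 came from Hill fits, normalized to DMSO and 100 uM tamoxifen.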

[14] = Cellular Toxicity (caspase-3) Jurkat (AID 655); conditions: Jurkat caspase-3 activation, luminescence, DMSO = 0%, tamoxifen = 100%; at 92.2 µM (top of the series);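 further: cells exposed to compound for 16 h at 37 °C before reading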
Outline: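 5000 Jurkat cells/well; compound 16 hr, 37 °C; Caspase-Glo 3/7 added, 20 min RT; luminescence read. Norm: DMSO = 0%, tamoxifen 100 uM = 100%. AC50, Hill model.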

[15] = Cellular Toxicity (caspase-3) HUV-EC-C (AID 656)
Outline: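 qHTS; HUV-EC-C, 1000 cells/well; 5 hr settle, 16 hr cmpd, 37°C; Caspase-Glo 3/7, 20 min RT; luminescence. Norm: DMSO = 0%, tamoxifen 100 uM = 100%. Hill-fit AC50.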

[16] = Cellular Toxicity (caspase-3) SHSY5Y (AID 657)
Outline: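 qHTS, SH-SY5Y, 1500 cells/well, 5 h pre-incubation 37 °C; compound 16 h 37 °C; Caspase-Glo 3/7 1 h RT; luminescence. Norm.: DMSO = 0, 10 uM staurosporine = 100%. Hill fit → AC50.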

[17] = Cellular Toxicity (caspase-3) BJ (AID 658);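 further: 0% = DMSO basal and 100% = 10 µM staurosporine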
Outline: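 BJ human foreskin fibroblasts, 1000 cells/well, treated 16 hours at 37 °C in complete medium; caspase 3/7 activity by Caspase-Glo luminescence after 1 hr at room temperature. Normalized to DMSO and 10 uM staurosporine; AC50 from Hill fits.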

[18] = Cellular Toxicity (caspase-3) MRC-5 (AID 659);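 further: 0% = DMSO basal and 100% = 10 µM staurosporine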
Outline: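 MRC-5 human normal lung fibroblasts, 1500 cells/well, treated 16 h at 37 °C in complete medium. Caspase 3/7 measured by Caspase-Glo luminescence after 1 h at room temperature. Normalized to DMSO and 10 uM staurosporine; AC50 from Hill fit.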

[19] = Cellular Toxicity (caspase-3) Mesangial (AID 660)
Outline: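 Human renal glomerular mesangial cells (1000/well) were treated with compounds for 16 h at 37 °C in complete medium, then caspase 3/7 activity was read by Caspase-Glo luminescence. Data were normalized to DMSO and 100 uM tamoxifen; AC50 from Hill fits.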

[20] = Cellular Toxicity (caspase-3) SK-N-SH (AID 661);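 further: 0% = DMSO basal and 100% = 10 µM staurosporine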
Outline: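 SK-N-SH human neuroblastoma cells (1500/well) were treated with compounds for 16 hr at 37 °C in complete medium; caspase 3/7 activity was read by Caspase-Glo luminescence. AC50 came from Hill fits of data normalized to DMSO and 10 uM staurosporine.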

[21] = Cellular Toxicity (caspase-3) H-4-II-E (AID 663);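 further: cells exposed to compound for 16 hr before readout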
Outline: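 Rat hepatoma H-4-II-E cells (1500/well) plated 5 hr, then exposed to compound titrations for 16 hr at 37 °C. Caspase-Glo 3/7 luminescence read after 20 min at RT; data normalized to DMSO and 100 uM tamoxifen, AC50 from Hill fits.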

[22] = Cellular Toxicity (caspase-3) Hek293 (AID 664);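 further: cells exposed to compound for 16 h at 37 °C before readout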
Outline: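 HEK293 cells were exposed to compounds in complete medium for 16 hr at 37 °C, then caspase-3/7 activity was read by Caspase-Glo 3/7 luminescence after 20 min at room temperature. Data normalized to DMSO and 100 uM tamoxifen; AC50 from Hill fits.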

S=C=Nc1cccc2ccccc12
inactive: Potency [1] > 92 µM | Potency [2] > 92 µM | Potency [3] > 92 µM | Potency [4] > 92 µM | outcome [5] | activity change, negative = cytotoxicity [6] 6.83% | activity change, negative = cytotoxicity [7] 1.16% | Potency [8] | Potency [9] | Potency [10] | activity change, negative = cytotoxicity [11] 4.87% | outcome [12] | outcome [13] | caspase-3 activation [14] 1.77% | outcome [15] | outcome [16] | outcome [17] | outcome [18] | outcome [19] | outcome [20] | outcome [21] | outcome [22]
